# HCMV antiviral – blocks human cytomegalovirus replication; HFF cells, HCMV-luciferase reporter, 72 h; hits give low values; activity change, negative = inhibition, % at 57.5 µM; 4.5% of 410,000 active; AID 1259415; in the data active = activity change below about -60%; inconclusive = no clear call, values can overlap the other calls; inactive = above about -39%
#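 After 16 h attachment at 37C, HFF cells received test compound and HCMV-luciferase (1 PFU/cell); reporter luminescence read 72 h later, data normalized against buffer-only and known inhibitor Salinomycin.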
# Vaccinia Venus – inhibitors of vaccinia virus (Venus reporter); Vaccinia virus Venus reporter expression, fluorescence; 0.46% of 330,000 active; AID 720580; Potency, µM (doses to about 36.5 µM), without a hit: at the highest dose activity change, negative = inhibition, most hits filed as inhibitors; calls by dose curve; tested in A549 cells; also: potency is read from the fitted curve at half-maximal effect; nearly all actives have a fitted effect of over 30% in size
# FMDV antiviral – antivirals against foot and mouth disease virus; FMDV antiviral cell-based qHTS; Potency, µM (series often up to 57.9 µM), inactives show top-dose activity change, negative = inhibition, most hits filed as inhibitors; 1.2% of 410,000 active; calls by dose curve; tested in HEK293T cells; also: read-out not given here; potency is read from the fitted curve at half-maximal effect; nearly all actives have a fitted effect of over 45% in size
# Marburg entry inh – Marburg virus entry inhibition | AID 540276 | 1.8% of 300,000 active | Marburg virus pseudotyped entry inhibition, cell reporter | Potency, µM (highest dose often 37.8 µM), for the others: at the highest dose activity change, negative = inhibition, usual class: inhibitors; calls by dose curve; tested in HEK293 cells; also: potency is read from the fitted curve at half-maximal effect
# Vaccinia mCherry – vaccinia inhibition (mCherry reporter); Vaccinia virus mCherry reporter infection, fluorescence; Potency, µM (top dose mostly 36.5 µM), inactives show at the top dose activity change, negative = inhibition, usual class: inhibitors; 0.63% of 310,000 active; calls by dose curve; tested in A549 cells; also: potency is read from the fitted curve at half-maximal effect; nearly all actives have a fitted effect of over 35% in size
# LASV entry inh – blocks Lassa virus binding to or entry into cells. Lassa virus pseudotype entry inhibition, cell reporter. Potency, µM (top dose mostly 37.9 µM), for inactives: at the highest dose activity change, negative = inhibition, usual class: inhibitors. 1.2% of 300,000 active; calls by dose curve; tested in HEK293 cells; also: potency is read from the fitted curve at half-maximal effect; nearly all actives have a fitted effect of over 50% in size
# Active calls of the source: *; i = inactive; ? = inconclusive; . = no result shown; + = active, no number; ! = a repeat was not active; [ ] = dose if it differs, or a comment. The list is not random: actives were taken first. Their share in the collection is about 6.5%. % is scaled to controls: 0 for no effect and ±100 for the full control effect.
SMILES,HCMV antiviral,Vaccinia Venus,FMDV antiviral,Marburg entry inh,Vaccinia mCherry,LASV entry inh
CCOC(=O)CN1C(=O)NC(c2cccc(C(F)(F)F)c2)C(C(=O)OC)=C1C (centres undefined),.,.,.,-11%[14.2 µM],.,.
COc1cc(/C=C2\C(=O)NC(=O)N(c3ccccc3)C2=O)cc(OC)c1O,-27,.,2%,-1%,.,8%
Cc1cccc(C)c1NC(=O)c1sc(-n2nc(C)c(Cc3ccccc3)c2C)nc1C,0,-19%,-25%,-8%[46.1 µM],-21%,-1%[46.1 µM]
CCCn1c(/C=C/c2cc[n+](C)cc2)nc2ccccc21,?,-13%,-4%,-16%[46.1 µM],i,-12%[46.1 µM]
O=C1NC(=O)N(CCc2ccc(F)cc2)C(=O)/C1=C\C=C\c1ccccc1,-33,5%,10µM*,9%[46.1 µM],-8%,.
O=C1/C(=C/c2ccc(F)cc2)SC(=S)N1CC(=O)N1CCCCC1c1cccnc1 (centres undefined),-83*,.,-1%,.,.,.
Cc1c(C#N)c(NC(=O)COC(=O)c2cc(Cl)c3c(c2)OCCCO3)n(Cc2ccco2)c1C,.,-7%,.,.,-15%,.
CCOC(=O)N1CCN(C(=O)c2ccc(NS(=O)(=O)c3ccc(C)cc3)cc2)CC1,-76*,-20%,-26%,-23%,-1%,-22%
O=C(O)c1ccccc1NC(=O)c1ccccc1Nc1ccccc1,-70*,.,-24%,.,.,.
CCOc1ccc2[nH]c(=O)c(CN(CCN3CCCC3)C(=S)Nc3ccccc3OCC)cc2c1,-64*,.,-16%,.,.,.
Cn1cc(/C=C/c2cc[n+](C)cc2)c2cc(Cl)ccc21,-102*,-3%,-16%,?,?,?
O=C1NC(=Nc2cccc(O)c2)S/C1=C\c1cccc([N+](=O)[O-])c1,-69*,-21%,7%,16%,0%,21%
N=c1n(CC(=O)c2ccc(Br)cc2)c2ccccc2n1Cc1ccccc1,-61*,11µM*,-12%,.,?,.
COc1ccccc1N1CCN(C(=O)c2cc(-c3ccc(C)c(F)c3)on2)CC1,-18,-4%,-17%,-9%[46.1 µM],-1%,?
COc1cccc(CN2CC3(CN(S(C)(=O)=O)C3)c3c(n(C)c4cc(OC)ccc34)[C@H]2CO)c1,-33,.,.,.,.,.
COc1ccccc1NC(=O)CCNS(=O)(=O)c1ccc2c(c1)CCCC(=O)N2,3,8%,-17%,.,-2%,1%[46.1 µM]
Cc1ccc(N(CCC(=O)O)S(=O)(=O)c2ccccc2)cc1,-21,-18%,-11%,?,i,1%
O=C(N/C=N/OCc1ccc(Cl)cc1Cl)NOCc1c(Cl)cccc1Cl,-32,-16%,?,?,-8%,-12%
CCCCC[n+]1cccc2c3ccccc3ccc21,-95*,.,?,.,.,.
CSc1ccc(/C=C/C(=O)Nc2ccccc2)cc1,-13,-12%,-57%,7.1µM*,0%,?
CCC(=O)N1CCCc2cc(S(=O)(=O)N3CCC(C(=O)Nc4ccccc4CC)CC3)ccc21,-24,-16%,?,.,-14%,?
Cc1ccc(-c2nc(NCCN(C)C)c3ccccc3n2)cc1,24,?,36%,?,?,?
CN(C)CC[C@@H](c1ccc(Cl)cc1)c1ccccn1,?,-13%,-22%,5.6µM*!,-20%,1%
CCOc1ccc(-c2onc(C(F)(F)F)c2-c2cscn2)c(O)c1,-32,.,?,2%,.,-3%
COc1ccc(N=C2NC(=O)/C(=C\C=C\c3ccccc3)S2)cc1,-25,-10%,-5%,-2%[46.1 µM],0%,?
SMILES,HCMV antiviral,Vaccinia Venus,FMDV antiviral,Marburg entry inh,Vaccinia mCherry,LASV entry inh
O=C(Nc1cccc(C(F)(F)F)c1)NC1CCCCC1,-29,?,20%,14%,.,4µM*
O=C(Cc1cc(=O)[nH][nH]1)N/N=C/c1cccc2ccccc12,-90*,.,7%,.,.,.
O=C(CNc1cccc(S(=O)(=O)N2CCCCC2)c1)Nc1cccc(F)c1,?,-23%,0%,-29%,-13%,-34%[46.1 µM]
COc1cccc(CNS(=O)(=O)c2cc3[nH]c(=O)c(=O)[nH]c3cc2C)c1,12,-1%,-2%,.,-9%,29%[46.1 µM]
Cc1cccc(Cl)c1NC(=O)C(Nc1ccccc1)c1ccccc1F (centres undefined),-27,.,.,.,.,.
CCc1ccc(NC(=O)c2sc3ncnc(N(C)C4CCCCC4)c3c2C)cc1,-2,7%,-15%,.,4%,3%[46.1 µM]
CN1CCN(C(=O)CCCN2C(=O)/C(=C/c3ccccc3)SC2=S)CC1,-94*,-1%,-13%,?,?,?
Cn1cccc1-c1nc2ccc(NC(=O)c3ccc([N+](=O)[O-])cc3)cc2[nH]1,26,-1%,-17%,26%,13%,15%
Cc1ccc(F)cc1-c1cc(C(=O)NCc2cc(C(F)(F)F)cc(C(F)(F)F)c2)[nH]n1,15,4%,-10%,.,28%,.
COC(=O)CN1C(=O)C(O)(CC(=O)c2ccc(Br)cc2)c2ccccc21 (centres undefined),-62*,-10%,-12%,.,i,.
COc1cccc(-c2nc(SCC(=O)NCC3CCCO3)c(-c3ccc(Cl)cc3)[nH]2)c1 (centres undefined),-21,-18%,-23%,?,-20%,-21%[46.1 µM]
CCc1ccc(C(=O)c2cn(CC(=O)Nc3ccc4c(c3)OCCO4)c3ccc(C)cc3c2=O)cc1,-9,-15%,-12%,17%[46.1 µM],-7%,-2%[46.1 µM]
Cc1ccc(C(=O)NCCc2cccs2)cc1,-61*,.,-71%,1.8µM*,.,?
Cc1cc(NN=Cc2ccccn2)nc2ccccc12,-100*,.,.,.,.,.
Cc1ccc(CSC2=Nc3ccccc3C3=NC(CCC(=O)NCCc4ccccc4)C(=O)N23)cc1 (centres undefined),-90*,-16%,?,.,-22%,?
O=c1oc2cc(OCc3c(F)cccc3Cl)ccc2cc1-c1ccccn1,10,-1%,-27%,2%,0%[1.46 µM],?
O=C(COc1ccccc1)Nc1ncc2c(n1)CCCC2=O,-62*,16%,0%,-18%,.,-4%
